High-throughput results from PubChem BioAssay.
In the library only some 4% were active in any assay of this set; here they are far more common.
Glioma ERSR ind: ER stress response induction in glioma; Potency, µM, without a hit: top-dose activation, actives largely listed as activators; U87-MG GRP78 promoter luciferase reporter, 16 h; 420,000 compounds, 0.02% hits; active = well fitted activation curve with a large enough effect; also: potency is read from the fitted curve at half-maximal effect; series mostly up to about 76 µM; % of control where 0% means no effect; nearly all actives have a fitted effect of over 35% in size
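Stably transfected U87-MG human glioma cells carrying a GRP78-based luminescent sensor were seeded at 1000 cells/well, pin-dosed with compounds and incubated 16 h. Luciferase reagent was then added, and end-point luminescence was read after 10 min at room temperature.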
D1 PAM: enhances dopamine response at the human D1 receptor | P21728 | 360,000 compounds, 0.036% hits | AID 504651 | potentiation, % at 10 µM | HEK293 TREx D1 cells, calcium flux, dopamine EC20 potentiation; in the data active = potentiation above about 30%; also: 0% is about no effect
D1 antag: antagonists of human D1 dopamine receptor; 360,000 compounds, 3.2% hits; P21728; activity change, negative = inhibition, % at 10 µM; HEK293 TREx D1 cells, calcium flux, dopamine EC80; active compounds read low; in the data active = activity change below about -30%; also: % is scaled to controls: 0 for no effect and ±100 for the full control effect
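Allosteric or orthosteric antagonism assessed as attenuation of the calcium response to EC80 dopamine, added 180 s after compound, in induced HEK293 Trex D1 cells loaded with no-wash calcium dye.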
TRHR agonist: agonists of human TRH receptor. P34981. TRHR cells, calcium flux fluo-8, FDSS agonist mode. activation, % at 2 µM. 360,000 compounds, 0.18% hits. AID 493084; also: 0% is about no effect
Target sequence (P34981 whole entry, looked up): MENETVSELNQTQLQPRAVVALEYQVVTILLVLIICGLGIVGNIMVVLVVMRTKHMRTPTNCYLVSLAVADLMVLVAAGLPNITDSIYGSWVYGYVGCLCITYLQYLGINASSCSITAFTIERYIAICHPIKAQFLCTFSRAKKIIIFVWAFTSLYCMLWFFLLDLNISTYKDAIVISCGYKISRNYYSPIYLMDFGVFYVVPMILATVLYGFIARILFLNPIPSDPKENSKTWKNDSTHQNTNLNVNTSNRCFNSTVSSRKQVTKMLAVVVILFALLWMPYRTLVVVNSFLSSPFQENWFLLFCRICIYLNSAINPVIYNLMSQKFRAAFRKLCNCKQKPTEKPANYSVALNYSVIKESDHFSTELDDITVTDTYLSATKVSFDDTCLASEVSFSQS
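TRHR-expressing cells, plated overnight in medium with 10% serum, were loaded with fluo-8 calcium dye at room temperature. After a 10 s baseline, library compound was pin-added and calcium release was recorded kinetically (ex 480/em 530) as agonist response.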
D1 ag: activates the human D1 dopamine receptor; P21728; HEK293 T-REx D1 cells, calcium flux, agonist mode; activation, % at 2 µM; 360,000 compounds, 1% hits; AID 504660; also: 0% is about no effect
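Agonism was scored from calcium flux recorded over 180 s (1 read/s) after pintool compound addition, following a 10-cycle baseline. Cells were inducible force-coupled HEK293 TREx D1, plated overnight at 30 C and loaded with no-wash calcium dye.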
TRHR PAM: allosterically enhances the human TRH receptor. TRHR cells, fluo-8 calcium fluorescence, EC20 TRH enhancement. enhancement, % at 2 µM. 360,000 compounds, 0.66% hits; in the data active = enhancement above about 30%; also: 0% is about no effect
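Enhancer read-out: after compound pinning and an initial kinetic agonist-mode read, an EC20 of TRH (10 nM final) was injected and fluo-8 calcium signal (Ex 480/Em 530) followed at 1 s/cycle for 100 cycles in TRHR-expressing cells.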
* marks the source's active call; other numbers are inactive results; nt = no result shown; ! = repeats disagree. Rule as the data show it, unless noted: active = activation above about 30%; inactive = the rest.

SMILES | Glioma ERSR ind | D1 PAM | D1 antag | TRHR agonist | D1 ag | TRHR PAM
O=C(CSc1nc(-c2cccs2)nc2cc(=O)[nH]n12)Nc1ccccc1Cl | -1% | -5 | 1 | 0 | 5 | 13
CCNc1nc(N2CCOCC2)nc(N(c2ccccc2)c2ccccc2)n1 | -3% | -8 | 15 | -1 | 0 | 37*
CCOc1ccc(-n2cc(-c3ccccc3)c3c(N4CCN(c5ccccc5OC)CC4)ncnc32)cc1 | -2% | -1 | -32* | 0 | -2 | -6
O=C(NCc1ccc(Cl)cc1)c1cc(=O)[nH]c2ccccc12 | -3% | nt | -3 | -2 | 6 | 7
O=P(O)(Cc1ccccc1)Cc1ccccc1 | -2% | 8 | -2 | 0 | 6 | 0
COCC(=O)N1CCC2(CCCN(c3ncccn3)C2)CC1 | -1% | nt | nt | nt | nt | nt
CCc1ccc(NC(=O)C2=C(C)C(=O)OC23CCCCC3)cc1 | nt | -3 | -6 | 0 | 1 | -2
COc1cc(=O)n2c(c1C(=O)N(C)Cc1nccs1)CCN(Cc1c(F)ccc(F)c1F)CC2 | -4% | nt | nt | nt | nt | nt
C(=N\N1CCN(Cc2ccccc2)CC1)/c1ccc(-c2ccccc2)cc1 | -3% | -7 | nt | 1 | 1 | 1
COc1ccc(C(NC(=O)C2CCCCC2)c2c(O)ccc3ccccc23)cc1 (stereo unspecified) | -4% | -9 | -46* | 0 | 0 | -1
Cc1ccc(-n2c(SCC(=O)OC(C)C)nnc2-c2ccncc2)cc1 | -3% | 4 | 8 | 0 | 38* | -1
NS(=O)(=O)c1ccc(CCNc2nn3c(-c4cccc(OC(F)(F)F)c4)cnc3s2)cc1 | -12% | nt | nt | nt | nt | nt
O=C1CCCC(=O)C1=C1SCCS1 | -4% | -5 | -6 | 0 | -1 | -1
Cc1ccc(Nc2nc(C#N)nc(NC3CCCC3)n2)cc1 | nt | -6 | 5 | 1 | 13 | 2
O=C(CSc1nccn1Cc1ccco1)Nc1cccc(F)c1 | 4% | 1 | 0 | -1 | 31*! | 1
Cc1ccc2nc3n(c(=O)c2c1)-c1cc(Cl)ccc1C(=O)NC3Cc1ccccc1 (stereo unspecified) | nt | 0 | -38* | -1 | 2 | 0
Cc1ccc(C(=O)Nc2ccc(C(=O)O)cc2)cc1S(=O)(=O)NCc1ccccc1 | -4% | -6 | -4 | -1 | 0 | 8
Cn1c(=O)c2c(nc(CN3CCN(C(=O)c4ccco4)CC3)n2CCCc2ccccc2)n(C)c1=O | -2% | 2 | 10 | 0 | 2 | 7
COc1cccc2sc(N(CCCN(C)C)C(=O)c3ccc(S(=O)(=O)N4CCCc5ccccc54)cc3)nc12 | -3% | -1 | -13 | 1 | 39* | 1
CC(=O)Nc1cc2ccccc2oc1=O | -5% | 1 | 15 | 0 | -1 | -6
NC(=O)c1ccccc1NC(=S)NC(=O)CCc1ccccc1 | -5% | 1 | -74* | 0 | 3 | 0
O=[N+]([O-])c1ccc2nc(SCc3cn4ccccc4n3)[nH]c2c1 | 6% | 0 | -16 | 0 | 3 | -5
CCC(C)(C)c1ccc(OCCCC[n+]2cccc(C)c2C)c(C(C)(C)CC)c1 | -13% | -15 | 20 | -1 | 146* | -3
C=CCN(CC(=O)NC1CCS(=O)(=O)C1)S(=O)(=O)c1ccccc1C(F)(F)F (stereo unspecified) | -4% | -7 | 1 | 2 | 3 | 31*
O=c1oc2ccc(Cl)cc2cc1-c1nc(-c2cccs2)no1 | -1% | 1 | -1 | 0 | 1 | 1
N#Cc1ccccc1Sc1ccccc1C(=O)OCC(=O)NC12CC3CC(CC(C3)C1)C2 | -1% | 5 | 4 | 0 | 3 | 2
COc1ccc(N2CCN(C(=O)C(=O)c3cn(CC(=O)N4CCCCCC4)c4ccccc34)CC2)cc1 | -4% | -6 | -58* | 0 | 1 | -4
COc1ccc(OC)c(NC(=O)CNC(=O)Cn2c(C)cc3ccccc3c2=O)c1 | -3% | -3 | -1 | -1 | 1 | 12
